Source: PubChem BioAssay (EPA / NIEHS)
Active and inactive are the calls of the source. Rule for the calls: active = hit-call score of the fitted dose curve at least 0.9, where 1 is the maximum; inactive = score below 0.9.

Read-out: solute carrier (SLC22A1), SLC22A1 (gene 6580)
Assay: LTEA_HepaRG_SLC22A1: Life Technologies and Expression Analysis (LTEA) Assay for solute carrier (SLC22A1) using HepaRG (AID 2283524);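 for AC50: TaqMan qRT-PCR normalized to ACTB GAPDH and POLR2A housekeeping genes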
Conditions: mRNA level, 48 h; actives raise or lower the signal
Procedure: LTEA_HepaRG is a cell based, multiplexed-readout assay that uses HepaRG, a human liver cell line, with measurements taken at 48 hours after chemical dosing on a 96-well plate.LTEA_HepaRG_SLC22A1 is one of 102 assay component(s) measured in the LTEA HepaRG cell culture assay. It is a marker of NR mediated transport.Data from the assay component LTEA_HepaRG_SLC22A1 was analyzed into 1 endpoint. This assay endpoint, LTEA_HepaRG_SLC22A1, was analyzed with bidirectional fitting relative to DMSO as the negative control and baseline of activity. Using a type of inducible reporter, measures of mRNA induction for gain or loss-of-signal activity can be used to understand regulation of transcription factor activity. To generalize the intended target to other relatable targets, this assay endpoint is annotated to the transporter intended target family, where the subfamily is organic cation transporter.
A total of 1060 chemcials from the ToxCast library were tested in eight-point concentration-response experiments. Cell culture and cytotoxicity assays were conducted at Thermo Fisher Scientific's Custom Services facility (Madison, WI). A single lot of human HepaRG cells (Thermo Fisher Scientific, Frederick, MD) was used for the cell culture experiments. 96-well format collagen type I coated plates of human HepaRG cells were prepared using established methods. Briefly, cryopreserved HepaRG cells were thawed, plated at a density of approximately 100,000 cells/well in HepaRG Thaw, Plate, and General Purpose media (HPRG770, Thermo Fisher Scientific), and incubated for 48 hours. 0.5% DMSO was selected as vehicle control to balance the requisite need of DMSO in HepaRG cultures to maintain differentiation (for example, baseline metabolism, proportions of hepatocytes vs. cholangiocytes), while enabling further hepatic receptor pathway activation (for example, PXR and CAR) in response to chemical exposure. 48 hours after plating, the culture medium was replaced with HepaRG Serum-Free Incudtion Media. Cells were exposed to each test chemical in duplicate and maintained in CO2 incubators for another 48 hours. Chemical plates were thawed to room temperature and 200x concentrations of treatment groups were prepared. 8-point conentration-reponse curves were made with the highest exposure at 100 uM, followed by half-log dilutions, all in 0.5% DMSO. Each test plate contained variouse controls, induction positive controls (1mM phenobarbital), cytotoxicity positive controls ([…] aflatoxin B1), vehicle controls (0.5% DMSO), and total lysis controls (0.5% DMSO). Cell morphology images were taken using an Essen IncuCyte FLR automated microscope, with six 96-well plates imaged in about 24 minutes. Images were captured and exported and JPEG files. Spent culture media was transfered to black-well plates for the LDH assay, and remaining media was sorted at -80 C for later use. Cells were treated with RLT buffer and frozen until shipped for gene expression analysis. Total RNA was isolated from the cell suspension in 75 uL of Buffer RLT (Qiagen, Germantown, MD 20874) by Quintiles/Expression Analysis (Durham, NC) using a custom isolation procedure. Total RNA from each plate well was transferred to a preamplification plate. Fluidigm's 96.96 Dynamic ArrayTM (Fluidigm, Amsterdam, the Netherlands) technology was used for gene expression analyses by quantitative reverse transcription polymerase chain reaction (qRT-PCR, performed by Quintiles/Expression Analysis, Durham, NC)89. Standard TaqManTM Assays (Applied Biosystems/ThermoFisher Scientific, Foster City, CA) were used to assess the expression of 93 genes selected based on their selectivity and sensitivity to important hepatic receptors known to be modulated by environmental chemicals; importance in human hepatocyte functionality; and hepatotoxicity. […]

| SMILES | outcome | AC50 |
| --- | --- | --- |
| NC(=O)Cn1c(=O)cc(CCN2CCN(c3nccc4sccc34)CC2)c2ccc(F)cc21 | inactive |  |
| CCCCCCC(=O)OCC | inactive |  |
| O=[N+]([O-])C(CO)(CO)CO | inactive |  |
| COc1ccc(S(=O)(=O)N2C(=O)[C@@](c3ccccc3OC)(N3C[C@H](O)C[C@H]3C(=O)N(C)C)c3cc(Cl)ccc32)c(OC)c1 |  | 20.5 µM (active) |
| Cc1cc(NC(=O)C(=O)O)cc(C)c1Oc1ccc(O)c2c1CCC2 |  | 9.92 µM (active) |
| O=C(O)Cc1ccccc1Nc1c(Cl)cccc1Cl | inactive |  |
| NS(=O)(=O)c1cc2c(cc1Cl)NCNS2(=O)=O | inactive |  |
| Cc1cccc(Nc2cc(Cl)nc(SCC(=O)O)n2)c1C | inactive |  |
| CC(CO)OC(C)CO (stereo not given) (tested in a mixture with another compound) | inactive |  |
| Nc1ccc(S(=O)(=O)c2ccc(N)cc2)cc1 | inactive |  |
| C[Si]1(C)O[Si](C)(C)O[Si](C)(C)O[Si](C)(C)O1 | inactive |  |
| Nc1nc(N)c2nc(CNc3ccc(C(=O)N[C@@H](CCC(=O)O)C(=O)O)cc3)cnc2n1 | inactive |  |
| Cc1ccc(C)c(C)c1 | inactive |  |
| CCCCCCCCCCC | inactive |  |
| CN1CCCC1=O | inactive |  |
| O=C(O)CCCCC(=O)O | inactive |  |
| Oc1ccc2ccccc2c1N=Nc1ccccc1 |  | 10.5 µM (active) |
| Cc1ccccc1Cl | inactive |  |
| C[C@]12C=CC(=O)C=C1CC[C@@H]1[C@@H]2C(=O)C[C@@]2(C)[C@H]1CC[C@]2(O)C(=O)CO | inactive |  |
| c1cc(-c2ccncc2)ccn1 | inactive |  |

| SMILES | outcome | AC50 |
| --- | --- | --- |
| COc1cc(C=O)ccc1O | inactive |  |
| NCCO | inactive |  |
| CC(=O)C(C)=CC1C(C)=CCCC1(C)C (stereo not given) | inactive |  |
| O=c1c(O)c(-c2ccc(O)c(O)c2)oc2cc(O)cc(O)c12 | inactive |  |
| CCCCCCCCCCCCCCCCCC(=O)O | inactive |  |
| O=C(OCCCCCOC(=O)c1ccccc1)c1ccccc1 | inactive |  |
| CC=Cc1ccc(O)c(OC)c1 | inactive |  |
| CCNc1cccc(C)c1 | inactive |  |
| Cc1ccc(C(C)C)c(O)c1 | inactive |  |
| CC1(C)CC(N=C=O)CC(C)(CN=C=O)C1 (stereo not given) | inactive |  |
| CC1(C)NC(=O)NC1=O | inactive |  |
| CCCCC(CC)COC(=O)CC(C(=O)OCC(CC)CCCC)S(=O)(=O)O (stereo not given) |  | 50 µM (active) |
| COC(=O)c1ccc(O)cc1 | inactive |  |
| CC(=O)OC/C=C(\C)CCC=C(C)C | inactive |  |
| CC(C)c1ccc(C(=O)N=C(N)N)cc1S(C)(=O)=O |  | 0.35 µM (active) |
| Cc1cccc([N+](=O)[O-])c1C | inactive |  |
| CCCCCCCCCCCC(=O)OC | inactive |  |
| Cc1cccc(C)c1O | inactive |  |
| Cc1cc(=O)[nH]c(=S)[nH]1 | inactive |  |
| Clc1cc(Cl)c(Cl)cc1Cl | inactive |  |
